Experiment [1] is described as follows: Tanguay_ZF_120hpf_JAW_legacy: (Legacy) Oregon State University Tanguay Lab 120 Hour Post-fertilization zebrafish Assay for Jaw Malformation (AID 2283638).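 For AC50: active means more embryos with jaw malformation than DMSO controls.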 In a few lines:
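Binary jaw-malformation call at 120 hpf by brightfield microscopy. Embryos (Tropical 5D strain, chorion removed at 4 hpf) were dosed statically at 6 hpf, one per well, at 28C with 0.64% DMSO. Embryos that died were not scored.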

Experiment [2] can be described thus: Tanguay_ZF_120hpf_OTIC_legacy: (Legacy) Oregon State University Tanguay Lab 120 Hour Post-fertilization zebrafish Assay for Otic Vesicle Malformation (AID 2283639). In a few lines: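 Otic vesicle malformation is read as a yes/no morphology call at 120 hpf. Exposure is static at 28C with 0.64% (vol/vol) DMSO; embryos that die are excluded from non-mortality endpoints.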

Experiment [3] is described as follows: Tanguay_ZF_120hpf_BRAI_legacy: (Legacy) Oregon State University Tanguay Lab 120 Hour Post-fertilization zebrafish Assay for Brain Malformation (AID 2283641). In a few lines:
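Binary brightfield scoring of brain malformation at 120 hpf in Tropical 5D larvae held under static exposure at 28C (0.64% v/v DMSO), non-mortality endpoints skipped if dead. Positive control: 5uM trimethyltin chloride; fit versus DMSO.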

Experiment [4] can be described thus: Tanguay_ZF_120hpf_PFIN_legacy: (Legacy) Oregon State University Tanguay Lab 120 Hour Post-fertilization zebrafish Assay for Pectoral Fin Malformation (AID 2283648).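 Note: each larva judged yes or no for fin defect by brightfield with dead larvae skipped.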 In a few lines:
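Dechorionated Tropical 5D wild-type zebrafish embryos, one per well, statically exposed from 6 to 120 hpf at 28C with 0.64% DMSO final. Pectoral fin malformation scored present/absent by brightfield at 120 hpf; not scored in dead embryos.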

Experiment [5] is described as follows: Tanguay_ZF_120hpf_CFIN_legacy: (Legacy) Oregon State University Tanguay Lab 120 Hour Post-fertilization zebrafish Assay for Caudal Fin Malformation (AID 2283649). In a few lines: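 Binary brightfield scoring of caudal fin defects at 120 hpf after static, light-shielded exposure at 28C from 6 hpf. Tropical 5D embryos, chorion removed with pronase at 4 hpf, final DMSO 0.64%.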

Experiment [6] is described as follows: Tanguay_ZF_120hpf_PIG_legacy: (Legacy) Oregon State University Tanguay Lab 120 Hour Post-fertilization zebrafish Assay for Pigmentation Malformation (AID 2283650). In a few lines: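 Dechorionated Tropical 5D wild-type embryos, one per well from 6 hpf, statically exposed at 28C in the dark until 120 hpf, 0.64% DMSO final. Pigmentation scored present/absent by brightfield microscopy; dead embryos not scored; fitted versus DMSO.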

Experiment [7] is described as follows: Tanguay_ZF_120hpf_CIRC_legacy: (Legacy) Oregon State University Tanguay Lab 120 Hour Post-fertilization zebrafish Assay for Circulatory Malformation (AID 2283651). In a few lines: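 Using wild-type Tropical 5D zebrafish, we exposed dechorionated embryos from 6 to 120 hpf in embryo medium with 0.64% DMSO. Circulatory defects were scored as present or absent; 5uM trimethyltin chloride served as positive control.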

Experiment [8] is described as follows: Tanguay_ZF_120hpf_TRUN_legacy: (Legacy) Oregon State University Tanguay Lab 120 Hour Post-fertilization zebrafish Assay for Truncated Body (AID 2283655). In a few lines:
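Binary presence/absence of truncated body is recorded at 120 hpf by brightfield, with non-mortality endpoints skipped after death. Exposure is static from 6 hpf in sealed dark plates at 28C, using dechorionated wild-type zebrafish, 0.64% DMSO.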

Experiment [9] can be described thus: Tanguay_ZF_120hpf_NC_legacy: (Legacy) Oregon State University Tanguay Lab 120 Hour Post-fertilization zebrafish Assay for Notochord and Tail Malformation (AID 2283656). In a few lines:
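Dechorionated 5D zebrafish, 1/well from 6 hpf; static exposure to 120 hpf, 28C, sealed, dark; final DMSO 0.64% v/v. NC scored binary (present/absent); dead embryos not scored. Fit vs DMSO baseline, gain direction.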

Experiment [10] is described as follows: Tanguay_ZF_120hpf_TR_legacy: (Legacy) Oregon State University Tanguay Lab 120 Hour Post-fertilization zebrafish Assay for Touch Response (AID 2283667). In a few lines: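 Tropical 5D wild-type zebrafish embryos statically exposed to 120 hpf at 28°C, sealed and dark-covered, 0.64% DMSO final; touch response scored as present/absent by brightfield microscopy at 120 hpf. Trimethyltin chloride 5 uM positive control; dead embryos not scored.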

Experiment [11] in a line: Tanguay_ZF_120hpf_PE_legacy: (Legacy) Oregon State University Tanguay Lab 120 Hour Post-fertilization zebrafish Assay for Pericardial Edema (AID 2283640).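 For AC50: potency for increased incidence of pericardial edema versus DMSO baseline.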 In a few lines: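 Scoring was binary, by brightfield microscopy at 120 hpf, and skipped where mortality occurred. Wild-type embryos were kept under sealed, foil-covered static exposure at 28C in 0.64% (vol/vol) DMSO.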

Experiment [12] can be described thus: Tanguay_ZF_120hpf_SOMI_legacy: (Legacy) Oregon State University Tanguay Lab 120 Hour Post-fertilization zebrafish Assay for Somite Malformation (AID 2283647). In a few lines:
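Binary somite-defect scoring at 120 hpf, omitted for embryos that died, in wild-type (Tropical 5D) zebrafish with chorion removed by pronase at 4 hpf; static exposure began 6 hpf, single embryos per well, 28C, 0.64% DMSO; fitted positive versus DMSO.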

Experiment [13] can be described thus: Tanguay_ZF_120hpf_SWIM_legacy: (Legacy) Oregon State University Tanguay Lab 120 Hour Post-fertilization zebrafish Assay for Swim Bladder Malformation (AID 2283654).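 Note: swim bladder malformation in each larva scored yes or no under brightfield.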 In a few lines: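 Dechorionated wild-type Tropical 5D zebrafish embryos, one per well from 6 hpf, were statically exposed at 28C until 120 hpf in 0.64% DMSO. Swim bladder malformation scored as present/absent by brightfield microscopy; not scored in dead larvae.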

In experiment [14] the test system is Thyroperoxidase (TPO), gene 54314. The experiment is described as follows: CCTE_Simmons_AUR_rTPO: CCTE's Amplex UltraRed Assay for Thyroperoxidase (TPO) Inhibition, Simmons Lab (AID 2283662).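 For AC50: potency for loss of signal meaning inhibition of peroxidase activity.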 In a few lines:
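Endpoint is decreased Amplex UltraRed fluorescence after a 30-min, 37C reaction of rat thyroid microsomes with 300 uM H2O2. Eight test concentrations (5 nM–87.5 uM final) in 0.5% DMSO, three biological replicates each.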

Experiment [15] is described as follows: CCTE_Simmons_CellTiterGLO_HEK293T: Viability Assessment in CCTE's Assays for Thyroperoxidase (TPO) Inhibition, Simmons Lab (AID 2283665).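 For AC50: cells exposed to compound for 24 h before readout; actives reduce ATP signal below DMSO vehicle meaning cytotoxicity.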 In a few lines: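 Cytotoxicity counter-screen: human HEK293T cells in low-serum (1% FBS) medium receive test chemical, 5 nM to 87.5 uM final, for 24 h; ATP is quantified by luciferase luminescence.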
(In ATP-based viability assays light output follows the ATP content of the culture.)

Read-out in experiment [16]: solute carrier (SLC22A6), SLC22A6 (gene 9356)
The experiment is described as follows: LTEA_HepaRG_SLC22A6: Life Technologies and Expression Analysis (LTEA) Assay for solute carrier (SLC22A6) using HepaRG (AID 2283653; active = hit-call score of the fitted dose curve at least 0.9, where 1 is the maximum; inactive = score below 0.9). The note with it: mRNA level, 48 h; actives raise or lower the signal. In a few lines: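 SLC22A6 transcript was measured by TaqMan qRT-PCR, normalized to three housekeeping genes, after 48 h duplicate exposure of HepaRG cells (100 uM top, half-log steps, 0.5% DMSO); bidirectional fit against vehicle.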

Read-out in experiment [17]: solute carrier (SLC10A1), SLC10A1 (gene 6554)
Description: LTEA_HepaRG_SLC10A1: Life Technologies and Expression Analysis (LTEA) Assay for solute carrier (SLC10A1) using HepaRG (AID 2283657; active = hit-call score of the fitted dose curve at least 0.9, where 1 is the maximum; inactive = score below 0.9). The note with it: mRNA level, 48 h; actives raise or lower the signal. In a few lines: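 HepaRG cells (single lot) exposed 48 h in serum-free induction medium, 8-point half-log series from 100 uM top in 0.5% DMSO, duplicate. SLC10A1 mRNA by qRT-PCR normalised to ACTB, GAPDH, POLR2A; bidirectional fit versus DMSO.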

Read-out in experiment [18]: matrix metalloproteinase-1 (MMP1), MMP1 (gene 4312)
The experiment is described as follows: LTEA_HepaRG_MMP1: Life Technologies and Expression Analysis (LTEA) Assay for matrix metalloproteinase-1 (MMP1) using HepaRG (AID 2283658; active = hit-call score of the fitted dose curve at least 0.9, where 1 is the maximum; inactive = score below 0.9). The settings on record: mRNA level, 48 h; actives raise or lower the signal. In a few lines: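 qRT-PCR (TaqMan, Fluidigm arrays) of MMP1 transcript, normalized against three housekeeping genes and fitted in both directions relative to 0.5% DMSO vehicle. Human HepaRG cultures received duplicate 48 h exposures across 8 points, highest 100 uM with half-log steps.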

Read-out in experiment [19]: Cytochrome P450 (CYP24A1_1), CYP24A1 (gene 1591)
Description: LTEA_HepaRG_CYP24A1_1: Life Technologies and Expression Analysis (LTEA) Assay for Cytochrome P450 (CYP24A1_1) using HepaRG (AID 2283671; active = hit-call score of the fitted dose curve at least 0.9, where 1 is the maximum; inactive = score below 0.9). The note with it: mRNA level, 48 h; actives raise or lower the signal. In a few lines: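 Differentiated human HepaRG cells in serum-free induction medium, exposed 48 h in duplicate to eight half-log concentrations from 100 uM top, 0.5% DMSO. Transcript measured by TaqMan qRT-PCR, normalised to ACTB, GAPDH, POLR2A; bidirectional fitting versus DMSO.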

The values below come from PubChem BioAssay (EPA / NIEHS).

Inconclusive results are not listed. The source made the active and inactive calls. Rule for the calls, unless noted: active = hit-call score of the fitted dose curve at least 0.9, where 1 is the maximum; inconclusive = response in the unintended direction; inactive = score below 0.9.

Consider `CCCCCCCCCCCCCO`, for which the outcome in experiment [1], in experiment [2], in [3], in experiment [4], in experiment [5] and in experiment [6] was inactive. The molecule was classed as inactive in experiment [7], in [8], in experiment [9] and in experiment [10].
Usually AC50 stands for the concentration giving half of the maximal activity seen. Regarding `Cc1cc(=O)[nH]c(=S)[nH]1`, the result in experiment [1], in experiment [2], in experiment [11], in [3], in experiment [12] and in [4] was inactive. Moreover, the molecule was classed as inactive in experiment [5], in [6], in experiment [7], in experiment [13], in experiment [8] and in experiment [9]. Besides, the molecule was called inactive in experiment [15] and in experiment [10]. In addition, the half-maximal activity concentration (AC50) in experiment [14] is 0.593 µM (active).
Consider `Nc1ccccc1N`, for which the AC50 in [1] is 49.4 µM (active); in experiment [11], 10.5 µM (active); in experiment [8], 10.9 µM (active); in [14], 4.15 µM (active); in [10], 77 µM (active). The molecule was classed as inactive in [2], in [4], in experiment [5], in experiment [6], in experiment [7] and in experiment [9]. The molecule was classed as inactive in experiment [15].
Consider `COc1cc(C=O)ccc1O`, for which the AC50 in experiment [1] is 35.3 µM (active); in experiment [2] it was 59.2 µM (active); in experiment [11] it was 37.6 µM (active); in experiment [3], 44.7 µM (active); in experiment [4], 42.8 µM (active); in experiment [6], 45.9 µM (active). Also, the AC50 in experiment [8] is 50 µM (active). The outcome in [5], in experiment [16], in experiment [9], in experiment [17], in experiment [18] and in experiment [19] was inactive.
For the molecule `CCOC(=O)CCC(=O)OCC`, the outcome in experiment [1], in experiment [2], in experiment [11], in experiment [3], in [12] and in [4] was inactive. The result in experiment [5], in experiment [6], in [7], in experiment [13], in experiment [8] and in experiment [9] was inactive.
For the molecule `CCCCOC(=O)CCCCCCCCC(=O)OCCCC`, the molecule was classed as inactive in experiment [1], in experiment [2], in experiment [11], in experiment [12], in experiment [4] and in experiment [5]. Further, the outcome in [6], in experiment [7], in experiment [13], in experiment [8], in experiment [9] and in experiment [10] was inactive.
Regarding `CCOc1ccc2c(c1)C(C)=CC(C)(C)N2`, the results for the half-maximal activity concentration (AC50) in experiment [1], in experiment [14] and in [15] were 15.9 µM (active), 1.48 µM (active) and 48.8 µM (active), respectively. Also, the call in experiment [2], in experiment [11], in experiment [3], in experiment [4], in experiment [5] and in [6] was inactive. Besides, the result in experiment [7], in experiment [13], in experiment [8], in experiment [9] and in experiment [10] was inactive.
Consider `Oc1ccc2ccccc2c1N=Nc1ccccc1`, for which the AC50 was 9.73 µM (active) in [1]; 35.2 µM (active) in [11]; 51.7 µM (active) in [13]; 4.88 µM (active) in experiment [17]; 17 µM (active) in experiment [15]; 25.4 µM (active) in [10]. The result in experiment [2], in experiment [12], in experiment [4], in experiment [5], in [6] and in [7] was inactive. Also, the molecule was classed as inactive in experiment [16], in [8], in experiment [9], in experiment [18], in experiment [14] and in experiment [19].
For the molecule `CCCCCCCC=O`, the molecule was classed as inactive in experiment [1], in experiment [2], in experiment [11], in experiment [3], in experiment [4] and in [5]. The call in [6], in experiment [7], in experiment [13], in [8], in experiment [9] and in experiment [10] was inactive.
